From PubChem BioAssay
GALR2 blocker: GALR2 (human) receptor antagonism; AID 828; inhibition, % at 4 µM; 140,000 compounds, 0.39% hits; GALR2-expressing cells, antagonist mode; O43603; in the data active = inhibition above about 27%;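 note: cells stimulated with galanin 1-16 at roughly its EC80; 0% = agonist challenge control and 100% = basal control without agonist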
S1P2 ag: agonists of human S1P2 receptor; 97,000 compounds, 0.46% hits; O95136; activation, % at 4.5 µM; S1P2-expressing cell line, agonist reporter read-out; in the data active = activation above about 16%;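 note: 0% = vehicle low control and 100% = maximal reference agonist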
GALR2 ag: GALR2 (human) receptor agonism | GALR2-expressing cells, agonist activation read-out | O43603 | activation, % (concentration not given with the values) | 140,000 compounds, 0.48% hits | AID 803; in the data active = activation above about 5%, passing the limit was not always enough;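 note: 0% = vehicle buffer wells and 100% = reference agonist at full effect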
S1P2 antag: S1P2 (human) receptor antagonism; 97,000 compounds, 0.21% hits; O95136; inhibition, % at 5 µM; cell-based S1P2 antagonist assay, inhibition at 5 uM; AID 736; in the data active = inhibition above about 45%;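 note: CRE beta-lactamase reporter cells expressing human S1P2 stimulated with S1P; 0% = agonist at EC80 alone and 100% = agonist plus reference antagonist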
Candida biofilm: kills Candida albicans biofilms | C. albicans biofilm + clotrimazole, Alamar Blue | inhibition, % at 6 µM | 85,000 compounds, 0.14% hits;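 active = inhibition above 20%; inactive = inhibition below 20%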;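 note: preformed 24 hr biofilms exposed to compound for 48 hr; 0% = biofilm without compound and 100% = blank killed by clotrimazole plus chlorhexidine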
Smad3 FoxH1 inh: blocks human Smad3 binding to FoxH1 peptide | TR-FRET Smad3/Dy647-FoxH1 peptide binding, europium anti-His | inhibition, % at 25 µM | 88,000 compounds, 0.29% hits;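 active = compounds that reduce the energy-transfer binding signal between the protein and its labelled peptide by more than half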;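 note: 0% = Smad3 plus labelled peptide maximal FRET and 100% = peptide-only background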
Target sequence (P84022 whole entry, looked up): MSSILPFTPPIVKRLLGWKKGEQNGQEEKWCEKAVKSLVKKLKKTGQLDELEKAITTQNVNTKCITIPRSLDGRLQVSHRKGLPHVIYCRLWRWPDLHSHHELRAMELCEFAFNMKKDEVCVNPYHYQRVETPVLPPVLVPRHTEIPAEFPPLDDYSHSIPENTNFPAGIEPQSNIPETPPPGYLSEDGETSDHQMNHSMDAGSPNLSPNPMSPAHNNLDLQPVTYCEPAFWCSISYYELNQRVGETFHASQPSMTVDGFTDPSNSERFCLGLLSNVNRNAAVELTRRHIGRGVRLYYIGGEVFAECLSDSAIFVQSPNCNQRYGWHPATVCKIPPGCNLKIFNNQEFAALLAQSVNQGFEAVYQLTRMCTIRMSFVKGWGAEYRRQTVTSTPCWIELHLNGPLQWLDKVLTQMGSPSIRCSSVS
GALR2 agon conf: confirmation of human galanin receptor 2 (GALR2) agonists; shares compounds with GALR2 ag; GALR2-expressing cells, agonist activation; activation, % at 5.6 µM; 460 compounds, 10% hits; AID 864; in the data active = activation above about 8.4%;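 note: 0% = buffer-only vehicle wells and 100% = full reference agonist response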
BLA activ ctr: beta-lactamase activation, GALR2 counterscreen. shares compounds with GALR2 ag. 460 compounds, 10% hits. activation, % at 5.6 µM. AID 865. CHO NFAT-bla reporter, beta-lactamase FRET activation;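 active = activation above the screen-wide mean activation plus 3 SD, cut at about 8% in these data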;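 note: 0% = DMSO with PBS wells and 100% = thapsigargin positive control wells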
Numbers without * were called inactive. Sampled rows, rich in hits. Any-hit rate of the full collection: about 1.3%.

`COc1cc2c(C)nc3onc(-c4ccccc4)c3c2cc1OC` gave GALR2 blocker 6.8, S1P2 ag 0.0, GALR2 ag -1.5, S1P2 antag -14.0, Candida biofilm 5.7 and Smad3 FoxH1 inh 4.5.
Cc1cc2nn(-c3cccc4ccccc34)nc2cc1N was read as GALR2 blocker 15.0, S1P2 ag 4.2, GALR2 ag 3.3, S1P2 antag 10.6, Candida biofilm 8.5 and Smad3 FoxH1 inh 17.7.
`Fc1ccccc1CSc1nc2ccccc2[nH]1` gave GALR2 blocker -0.7, S1P2 ag 1.6, GALR2 ag -2.6, S1P2 antag 1.1, Candida biofilm 1.9 and Smad3 FoxH1 inh -1.6.
`CC1(C)C=C(c2ccc(C=O)s2)CC(C)(C)N1C=O` gave GALR2 blocker 3.2, GALR2 ag 14.1*, GALR2 agon conf -0.9 and BLA activ ctr -0.1.
For Cc1cc(C(=O)CN2C(=O)NC3(CCCc4ccccc43)C2=O)c(C)n1Cc1ccccc1 (configuration not stated) the results were GALR2 blocker -0.1, S1P2 ag 8.7, GALR2 ag -0.9, S1P2 antag -22.4, Candida biofilm -3.3 and Smad3 FoxH1 inh 0.8.
For COC(=O)c1ccc(OC(=O)C2CC(=O)N(c3ccc(C)cc3C)C2)cc1 (configuration not stated) the results were GALR2 blocker -1.4, S1P2 ag -3.3, GALR2 ag -1.8, S1P2 antag -20.2, Candida biofilm 3.9 and Smad3 FoxH1 inh -3.3.
`CCOC(=O)Cn1c(=NC(=O)c2cccs2)sc2cc(C(=O)OC)ccc21` gave GALR2 blocker -1.4, GALR2 ag 13.8*, GALR2 agon conf -0.9 and BLA activ ctr -2.1.
Screening CC(=O)c1nn(-c2ccccc2)cc1C(=O)c1ccc(Br)cc1 returned GALR2 blocker -3.8, GALR2 ag 9.4*, GALR2 agon conf 5.9 and BLA activ ctr 1.1.
For CN(CC(O)CON=C1c2ccccc2-c2ccccc21)S(=O)(=O)c1ccc(Br)cc1 (configuration not stated) the results were GALR2 blocker -12.5, GALR2 ag 10.9*, GALR2 agon conf 0.1 and BLA activ ctr 1.4.
COc1ccccc1[C@@H]1C(c2cccc(Cl)c2)=NN(c2ccc(Br)cc2)[C@H]1C(=O)N1CCOC1=O was read as GALR2 blocker -4.4, GALR2 ag 17.7*, GALR2 agon conf 22.7* and BLA activ ctr 45.7*.
Screening Cc1ccc(S(=O)(=O)O/N=C2\CCCc3ccccc32)cc1 returned GALR2 blocker 4.7, S1P2 ag -5.8, GALR2 ag -5.7, S1P2 antag 1.8, Candida biofilm 5.3 and Smad3 FoxH1 inh 2.7.
`C=CCN1C(=O)C(CC(=O)Nc2ccc(OC)cc2)N(Cc2ccco2)C1=S` (configuration not stated) gave GALR2 blocker 13.0, S1P2 ag -2.2, GALR2 ag 16.2*, S1P2 antag -11.4, GALR2 agon conf -1.0 and BLA activ ctr -2.2.
`CCOc1ccc(Br)cc1C(=O)Nc1ccc(C(=O)NCC(C)C)cc1` gave GALR2 blocker -0.6, GALR2 ag 14.1*, GALR2 agon conf 12.9* and BLA activ ctr 5.2.
COc1ccc(C2Nc3ccccc3C(=O)N2c2ccccc2)cc1CSc1ccccn1 (configuration not stated) was read as GALR2 blocker 7.7 and GALR2 ag -1.2.
Oc1c(C=Nc2cccnc2)sc2ccccc12 was read as GALR2 blocker 9.6, S1P2 ag -1.9, GALR2 ag -0.3, S1P2 antag 6.9, Candida biofilm 3.1 and Smad3 FoxH1 inh -5.2.
For Cc1oc2c(C)c3oc(=O)c4c(c3cc2c1C)CCC4 the results were GALR2 blocker -7.4, S1P2 ag -6.0, GALR2 ag 8.7, S1P2 antag -15.9, Candida biofilm 6.1, Smad3 FoxH1 inh -1.9, GALR2 agon conf -1.1 and BLA activ ctr -1.5.
`CC(CC(=O)NCc1ccccc1)C1CCCO1` (configuration not stated) gave GALR2 blocker -5.2, S1P2 ag -4.3, GALR2 ag 0.3, S1P2 antag 3.5, Candida biofilm 7.3 and Smad3 FoxH1 inh 6.7.
Screening CC(=O)c1cc(C#N)c(SCc2ccc(F)cc2)nc1C returned GALR2 blocker -5.7, S1P2 ag -5.6, GALR2 ag -0.8, S1P2 antag -16.0, Candida biofilm 0.7 and Smad3 FoxH1 inh -14.7.
